Source: PubChem BioAssay
In the library only some 7.4% were active in any assay of this set; here they are far more common.
Rab9 prom act: activators of Rab9 promoter | 320,000 tested, 2.8% active | Potency, µM (doses to about 9.22 µM), hits mostly activators | Huh7 Rab9 promoter-luciferase reporter, luminescence, 24 h; also: nearly all actives have a fitted effect of over 60% in size
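Steps: seed 1500 Huh7 Rab9-luc cells per well, rest 2 h at 37 °C; add compound in DMSO; incubate 24 h; add luciferase reagent, 10 min ambient; read luminescence.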
SMN2 splice up: increases expression of the SMN2 splice variant; HEK293 SMN2-luciferase splicing reporter, luminescence, 30-36 h; Potency, µM (titrated, usually from 46.1 µM), actives largely listed as activators; 210,000 tested, 2.8% active; AID 1458; also: nearly all actives have a fitted effect of over 55% in size
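HEK293 cells carry an SMN2 minigene-luciferase reporter in which exon 7 inclusion puts luciferase in frame. Cells were seeded at 2000 cells/well, attached for 10-12 hours, then exposed to compounds for 30-36 hours at 37C before ONE-Glo luminescence.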
ELG1 genotoxic: induces genotoxicity in HEK293T cells with luciferase-tagged ELG1 | 330,000 tested, 1.3% active | HEK293T ELG1-luciferase reporter, luminescence, 16 h | AID 504466 | Potency, µM (series often up to 46 µM), hits mostly activators; also: nearly all actives have a fitted effect of over 60% in size
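Genotoxic stress is detected as increased luminescence from luciferase-tagged ELG1 in HEK293T cells, measured with ONE-Glo after a 16 hr treatment at 37 °C.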
NPC1 promoter act: activators of NPC1 promoter; Huh7 NPC1 promoter luciferase reporter, 24 h; Potency, µM (top dose mostly 9.22 µM), most hits filed as activators; 320,000 tested, 2.4% active; also: nearly all actives have a fitted effect of over 60% in size
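Quantitative HTS used a cell-based reporter: Huh7 cells stably bearing the NPC1 promoter upstream of luciferase were treated with compounds for 24 h, and promoter activation was read as luminescence.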
FLuc counter: inhibits or activates purified firefly luciferase, miR-21 counter-screen | Potency, µM (titrated, usually from 57.5 µM), hits mostly inhibitors | P08659 | AID 588342 | 360,000 tested, 6.9% active | purified FLuc, Km substrates, luminescence inhibition; also: nearly all actives have a fitted effect of over 55% in size
Target sequence (P08659 whole entry, looked up): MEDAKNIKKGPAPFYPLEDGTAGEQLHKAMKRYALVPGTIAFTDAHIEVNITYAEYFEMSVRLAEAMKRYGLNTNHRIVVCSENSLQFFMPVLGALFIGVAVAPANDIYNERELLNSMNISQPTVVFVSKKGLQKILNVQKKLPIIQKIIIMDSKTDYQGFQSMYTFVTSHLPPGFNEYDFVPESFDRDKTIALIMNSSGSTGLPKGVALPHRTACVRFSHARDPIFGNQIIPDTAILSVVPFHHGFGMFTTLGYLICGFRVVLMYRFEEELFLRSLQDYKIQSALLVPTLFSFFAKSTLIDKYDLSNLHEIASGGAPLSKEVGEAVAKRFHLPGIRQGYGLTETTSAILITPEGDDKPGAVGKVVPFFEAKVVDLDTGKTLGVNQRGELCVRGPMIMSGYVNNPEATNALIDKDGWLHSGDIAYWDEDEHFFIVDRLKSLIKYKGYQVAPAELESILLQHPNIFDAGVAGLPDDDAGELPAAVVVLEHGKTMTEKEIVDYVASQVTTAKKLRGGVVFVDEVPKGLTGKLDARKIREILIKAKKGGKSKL
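Biochemical qHTS of compounds, final roughly 60 µM downward over six points, against 10 nM purified firefly luciferase using Km concentrations of substrates (10 uM D-luciferin, 10 uM ATP) in Tris acetate pH 7.5 buffer; luminescence output.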
Numbers stand for hits; i = inactive; ? = inconclusive; nt = no result shown; [ ] = remark or other dose. Calls follow the shape of the dose curve; as a rule, active = well fitted curve in the direction sought with a large enough effect; inconclusive = small, poorly fitted or top-dose-only effect, or another doubt; inactive = no such curve, though single readings can be large; an effect the other way counts as inactive or inconclusive.

SMILES	Rab9 prom act	SMN2 splice up	ELG1 genotoxic	NPC1 promoter act	FLuc counter
Cc1ccc(-n2ncc3c(NCCCn4ccnc4)ncnc32)c(C)c1	i	i	i	i	i
O=C(NCCc1ccccc1)c1cnc2n(c1=O)CCS2	2.24µM	?	?	?	?
CCOC(=O)Cc1csc(NC(=O)c2ccc3ccccc3n2)n1	1µM	nt	i	1.58µM	15.1µM
Cc1cccc(NC(=O)CCCc2ccccc2)c1	?	nt	?	?	17µM
O=C(Nc1nc2ccsc2c(=O)s1)c1ccc(F)cc1Cl	0.562µM	nt	9.2µM	0.708µM	0.536µM
CC(C)(C)CNCCO	nt	i[9.22 µM]	nt	nt	nt
S=C(NCc1ccc2c(c1)OCO2)Nc1ccc(-c2nc3ccccc3[nH]2)cc1	i	i	i	i	?
CCSc1ncc(Cl)c(C(=O)Nc2nc3ccc(Cl)cc3s2)n1	nt	i	nt	nt	?
Cc1cc(C(=O)COC(=O)c2ccc(O)cc2)c(C)n1CC(F)(F)F	3.2µM	nt	?	2.8µM	nt
Cc1ccc(C(=O)N2CCc3cc(CNS(=O)(=O)c4cccs4)ccc32)cc1	nt	nt	nt	nt	i
N#CCCN1CCN(C(=S)c2ccc(-c3cccc(Cl)c3)o2)CC1	?	i	?	i	19µM
Cc1ccccc1NC(=O)c1cc2ccccc2o1	?	nt	7.3µM	4µM	8.5µM
COc1ccccc1NC(=O)c1cc2ccccc2o1	?	22µM	?	?	6.7µM
c1ccc(-c2nc3ccccn3c2NCc2ccc3c(c2)OCO3)cc1	i	i	i	i	?
CCOc1ccccc1NC(=O)CCCc1nc(-c2ccccc2Cl)no1	nt	i	nt	nt	i
c1ccc(CSc2ncn(-c3ccccc3)n2)cc1	2.2µM	14µM	4.1µM	3.2µM	4.8µM
CCn1nc(NC(=O)C2CCCO2)c2cc3cc(C)ccc3nc21 (centres undefined)	?	?	i	i	16.9µM
COc1ccc(/C=N/NC(=O)c2cc(-c3ccccc3OC)nc3ccccc23)cc1COC(C)=O	i	i	i	i	i
CC(=O)c1c(C)[nH]c(C(=O)Nc2ccc(S(=O)(=O)N(C)C)cc2)c1C	i	nt	i	i	i
CC(Cc1ccccc1)NC(=O)c1ccc([N+](=O)[O-])cc1 (centres undefined)	1.8µM	14µM	?	2.8µM	12µM
CCN1C(=O)c2ccc(C(=O)Nc3nccs3)cc2C1=O	i	i	i	i	?
CCOc1ccc(CCNC(=O)C2CCN(C(=O)c3cc4sccc4n3CC)CC2)cc1OCC	nt	i	nt	nt	i
OCCNCc1ccc(OCc2ccc(Cl)cc2Cl)cc1	i	i	?	i	15µM
COc1cc(NC(=O)c2cc3ccccc3cc2O)c(OC)cc1Cl	i	nt	i	?	9.5µM
Clc1ccc(-c2nc3nc4ccccc4nc3n2Cc2ccco2)cc1	i	18µM	23µM	i	?
SMILES	Rab9 prom act	SMN2 splice up	ELG1 genotoxic	NPC1 promoter act	FLuc counter
CC(C)(C)C(=O)NC1CCN(S(=O)(=O)c2ccc(C(F)(F)F)cc2)CC1	i	i	i	i	i
c1csc(CNc2ccc3c(c2)OCCO3)c1	i	i	8.2µM	i	27µM
C/C(=C\C(=O)c1sccc1Cl)N(C)C	i	i	i	i	i
Brc1ccc(-c2cn3c(n2)CCc2ccc4cccnc4c2-3)cc1	i	i	i	i	13µM
C=Cc1ccc(Cn2c(C(=O)O)c(CNCc3ccccc3)c3ccc(OC)cc32)cc1	nt	nt	nt	nt	i
CCCCCCCc1c(O)nc(SCCN2CCOCC2)[nH]c1=O	i	nt	i	i	i
COc1ccccc1CNCC(=O)N1CC(=O)Nc2ccccc21	i	i	i	i	i
C/C(=N\NC(=O)c1ccccc1[N+](=O)[O-])c1ccc(Br)s1	i	i	i	i	i
Clc1ccc(-c2csc(N/N=C/c3ccco3)n2)cc1	?	nt	i	?	13µM
Cc1ccc2nc(NC(=O)c3ccc4c(c3)OCO4)sc2c1	1.1µM	11µM	i	1.6µM	0.95µM
Cc1cccc(OC(C)C(=O)N2CCC(c3nc4ccccc4o3)CC2)c1C (centres undefined)	nt	nt	nt	nt	i
CN(Cc1cn(-c2ccccc2)nc1-c1cc2ccccc2o1)C(=O)CCC(=O)O	i	i	?	i	3µM
Cc1oc(C)c2c(=O)cc(-c3ccc4c(c3)OCO4)cc(OC(=O)c3ccccc3Br)c12	nt	i	nt	nt	i
Cn1nccc1C(=O)Nc1sc2c(c1C#N)CCCC2	i	nt	i	i	?
CC(=O)N(c1nnc(-c2cccc(C)c2)s1)C1CCCC1	?	nt	i	?	23.9µM
Cc1nc(Nc2ccc3c(c2)OCO3)c2oc3ccccc3c2n1	i	i	i	i	30µM
CCc1ccccc1NC(=O)CN1C(=O)COc2ccc(S(=O)(=O)Nc3ccccc3)cc21	nt	nt	nt	nt	i
COc1ccc(CNC(=O)C(c2ccco2)N(C(=O)c2ccccn2)c2ccccc2)cc1 (centres undefined)	0.891µM	nt	?	0.891µM	6.75µM
COC(=O)c1ccccc1NC(=O)C1CCN(C(=O)N2CC(C)Oc3ccccc32)CC1 (centres undefined)	nt	nt	nt	nt	4.8µM
CCOC(=O)C1CCN(C2=NC(=O)/C(=C/c3ccccc3OC)S2)CC1	i	nt	i	i	?
COc1ccc(CCNC(=O)c2cc(-c3ccc(C)c(C)c3O)n[nH]2)cc1OC	i	i	i	i	?
CC(C)CCNc1ncnc2c1cnn2-c1cccc(Cl)c1	nt	nt	nt	nt	17µM
Nc1cccc(-c2nc3ccccc3s2)c1	4µM	i	3.7µM	3.2µM	1.2µM
Cc1ccc(-c2nc3ccccc3[nH]2)cc1NC(=S)NC(=O)c1ccccc1Br	i	i	i	i	5.4µM
O=C1OC(c2ccccc2)=C/C1=C/N1CCCCC1	2.51µM	?	?	2.51µM	6.01µM
SMILES	Rab9 prom act	SMN2 splice up	ELG1 genotoxic	NPC1 promoter act	FLuc counter
CCNC(=O)NC(=O)COC(=O)c1ccccc1SCC(=O)NC(=O)NCC	2.8µM	8.9µM	?	1.6µM	5.4µM
[O-][n+]1c(/C=C/c2ccccc2)ccc2ccccc21	2.8µM	nt	6.5µM	4µM	0.85µM
Cc1cccc(Nc2nc(N)nc(CSc3nccn3C)n2)c1	5µM	?	?	?	?
CCOC(=O)C1CCN(S(=O)(=O)C(F)(F)c2nc3ccccc3s2)CC1	i	i	i	i	27µM
Cc1ccc(Sc2cnc3ccccc3n2)cc1	3.5µM	?	2.6µM	?	6.7µM
Cc1c(Cl)cccc1Nc1ccccc1C(=O)O	i	i	i	i	17µM
Cc1cc(C)nc(/N=C/c2c(O)n(C)c(=O)n(C)c2=O)n1	i	i	i	i	i
Clc1ccc(-c2csc(N3CCSCC3)n2)cc1	i	i	?	i	12µM
O=C(c1cccc(F)c1)N1CCC[C@@]2(CCN(Cc3ccccc3)C2)C1	nt	i	nt	nt	nt
COc1ccc(-c2c(C)n([O-])c3c([n+]2=O)CCCC3)cc1OC	i	i	i	i	i
Cc1cc(C(=O)Cn2cc([N+](=O)[O-])ccc2=O)c(C)n1CC1CCCO1 (centres undefined)	i	nt	i	i	i
COc1cccc(-c2nnc(SCC(=O)N3CCOCC3)o2)c1	4µM	i	i	?	?
Cc1ccoc1C(=O)Nc1ccc2ccccc2c1	0.45µM	nt	?	1µM	0.38µM
Cc1ccccc1NC(=O)Nc1nc2ccc(S(C)(=O)=O)cc2s1	?	?	i	4µM	i
